From PubChem BioAssay come the findings set out here.

Activity calls are given as the source filed them. The rule behind the calls is not given here.

Sequence of Pantothenate synthetase (Mycobacterium tuberculosis (strain ATCC 25618 / H37Rv)) (P9WIL5 whole entry, looked up): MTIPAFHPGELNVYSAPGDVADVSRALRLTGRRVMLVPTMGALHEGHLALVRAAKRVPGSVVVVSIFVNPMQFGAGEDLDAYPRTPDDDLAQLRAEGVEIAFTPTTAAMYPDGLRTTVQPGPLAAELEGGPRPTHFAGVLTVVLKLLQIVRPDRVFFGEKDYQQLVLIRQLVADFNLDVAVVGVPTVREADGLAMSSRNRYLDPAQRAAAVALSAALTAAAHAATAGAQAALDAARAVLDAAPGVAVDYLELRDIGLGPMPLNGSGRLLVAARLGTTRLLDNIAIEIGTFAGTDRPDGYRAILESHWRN

This experiment addresses Pantothenate synthetase (Mycobacterium tuberculosis (strain ATCC 25618 / H37Rv)) (UniProt P9WIL5). Briefly: Coupled enzyme confirmation of inhibitors against recombinant Mtb PanC (AID 375).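 Note: 0% = full reaction with vehicle and 100% = no enzyme background.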 The following applies: coupled enzyme assay; at 10 µM, active compounds read high.
`Cc1nc2ccccn2c1C(=O)NCCCN1CCOCC1`: the inhibition was 10% (inactive).

For `Cc1nnc(N(C)C(=O)c2cccnc2)s1`, the inhibition is 0% (inactive).

For the compound `CCN(CC)CCOc1cccc(C(C)C)c1`, the inhibition is 4% (inactive).

As to `O=C(Nc1ccc(Cc2ccc(NC(=O)N3CCOCC3)cc2)cc1)N1CCOCC1`, the inhibition is 2% (inactive).

In the case of `CCOc1ccc(N(CC(=O)Nc2ccc(C)c(C)c2)S(=O)(=O)c2c(C)noc2C)cc1`, the inhibition was 0% (inactive).

`COc1c2ccoc2nc2c(OC)c(OCC(O)C(C)(C)O)ccc12` (stereo not drawn): the inhibition is 0% (inactive).

Regarding `CN(c1ccccc1)S(=O)(=O)c1cc(C(=O)N2CCN(c3ccccn3)CC2)ccc1Cl`, the inhibition is 0% (inactive).

As for `CCC(=O)N1CCc2cc(Br)cc(S(=O)(=O)N3CCCCCC3)c21`, the inhibition was 0% (inactive).

Turning to `Cn1c2ccc(F)cc2c2ncn(CCN3CCOCC3)c(=O)c21`, the inhibition is 6% (inactive).

Regarding `Cc1[nH]nc2c1C(=O)CCC2`, the inhibition is 0% (inactive).

As for `COCCn1nnnc1CN(Cc1cccnc1)Cc1cc2cc(OC)ccc2[nH]c1=O`, the inhibition is 6% (inactive).

For the compound `O=C(NCc1cccs1)c1cc2c(s1)-c1ccccc1OC2`, the inhibition was 0% (inactive).

`Cn1cc(-c2nc3ccccc3[nH]2)c2ccccc21`: the inhibition was 4% (inactive).

As for `CCOC(=O)Cn1c(CN2CCOCC2)nc2c1c(=O)[nH]c(=O)n2C`, the inhibition is 0% (inactive).

`O=C(OCC#CCSc1nc2ccccc2o1)c1ccco1`: the inhibition was 0% (inactive).

With `CC(=O)Nc1c(C(=O)C2CC2)oc2ccccc12`, the inhibition is 3% (inactive).

As to `C(=N\n1cnnc1)/c1cccnc1`, the inhibition was 0% (inactive).

On to `Nc1ccc(Sc2nnnn2-c2ccccc2)c(Cl)c1`, for which the inhibition was 6% (inactive).

As for `Cc1ccccc1CN1CCN(CC(=O)NCc2ccccc2)C1=O`, the inhibition was 2% (inactive).

`O=C(COC(=O)CCC1CCCC1)Nc1ccc(Cl)cn1`: the inhibition is 2% (inactive).

Turning to `O=C(CCCn1c(=O)c2sccc2n(CC(=O)NCc2ccco2)c1=O)NCc1ccco1`, the inhibition was 0% (inactive).

For `COC(=O)CCC(=O)CN`, the inhibition was 0% (inactive).

In the case of `COc1ccc(-c2noc(CCCOc3ccccc3)n2)cc1OC`, the inhibition is 7% (inactive).

By inhibition is commonly meant the share of the control response that was lost under treatment.
